# Data published in PubChem BioAssay AID1626 (SRMLSC, 2009).
# Hit rate of the full screen: of about 220,000 compounds, about 2,000 (0.91%) were called active. About 2% were inconclusive and are not listed. A selection follows. Potency and affinity values are given separately. A number with no mark means an inactive call. No stated cut-off is given here; in the data, inconclusive means inhibition above about 80% without an active follow-up result; inactive means below that; test concentration not stated here.
# Test: M. tuberculosis H37Rv growth inhibitors, H37Rv strain (AID 1626);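 further: bacteria incubated seven days before Alamar blue readout; 0% = bacteria only wells and 100% = bacteria with antibiotic wells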
# Details: stronger effect = higher value, concentration not given here
row,Compound,inhibition [%]
1,Cc1cc(C)n2c(Br)c(CN3CC4CC(C3)c3cccc(=O)n3C4)nc2n1 (configuration not stated),9.25
2,Brc1ccccc1-c1cnco1,-1.43
3,Cc1cccc(OCC(=O)N2CCN(C(=O)c3ccco3)CC2)c1,-15.9
4,COc1ccc(-n2c(C)nc3c(cnn3-c3ccc(C)c(C)c3)c2=O)cc1,17.5
5,O=c1cc(CSc2n[nH]c(-c3ccncc3)n2)nc2sccn12,1.39
6,CCN(CC)C(=O)Oc1c(Cl)cc(Cl)c2cccnc12,4.99
7,OCCN1CCN(Cc2cc(Cl)c3cccnc3c2O)CC1,-5.12
8,Oc1ccc(CN2CCc3ccccc3C2)c2cccnc12,1.81
9,CN(C)C(=O)Oc1c(Cl)cc(Cl)c2cccnc12,1.37
10,CCOC(=O)CN1C(=O)S/C(=C/c2cc(C)n(C)c2C)C1=O,8.52
11,CC(NCCN(C)C)C(=O)C12CC3CC(CC(C3)C1)C2 (configuration not stated),6.21
12,Cc1ccc(NCCC#N)cc1C,-1.15
13,CCn1c(SCC(=O)NCc2ccccc2)nnc1-c1ccccc1O,-6.19
14,CCOc1cc(/C=N/NC(=O)CSc2nncn2C)ccc1OCc1ccccc1,-1.69
15,CCOC(=O)c1[nH]ncc1CN1CCC(Cc2cccc(OC)c2)(C(=O)OCC)CC1,-9.77
16,O=C(OCC(=O)N1CCCc2ccccc21)c1cncc(Br)c1,-11.1
17,Cn1c(O)c(C(c2ccncc2)c2c(O)n(C)c(=S)n(C)c2=O)c(=O)n(C)c1=S,-3.3
18,OCc1cn(-c2ccccc2)nc1-c1ccc(-c2nn(-c3ccccc3)cc2CO)cc1,-1.67
19,COc1ccc(-c2nn(-c3ccccc3)cc2CO)cc1,5.02
20,O=C(O)Cc1cn(-c2ccccc2)nc1-c1ccccc1,3.9
21,Cc1ccc(-c2nn(-c3ccccc3)cc2CSC(=N)N)cc1,50.3

row,Compound,inhibition [%]
1,Cc1cc(C)c(NC(N)=S)c(C)c1,5.56
2,O=C(Nc1ccc2c(c1)Cc1ccccc1-2)c1cc2ccccc2o1,34.9
3,CCOC(=O)/C(C(C)=O)=C1/OC(=O)c2ccccc21,2.35
4,COc1ccc(N2CCN(S(=O)(=O)c3ccc(OC)cc3)CC2)cc1,6.85
5,O=C(Nc1ccc(F)cc1F)C1(c2cccs2)CCOCC1,4.02
6,CCOC(=O)c1c(NC(=O)CCc2ccc(CC)o2)sc(C)c1C,-6.75
7,Cc1cc(C)nc(NS(=O)(=O)c2ccc(NC(=O)CCC3COc4ccccc4O3)cc2)n1 (configuration not stated),0.51
8,COC(=O)CCC(=O)Nc1ccc(OC)cc1,1.4
9,CCc1ccc(CCC(=O)Nc2ccc(C)cc2C)o1,12.7
10,CCc1ccc(CCC(=O)Nc2ccc(S(N)(=O)=O)cc2)o1,1.79
11,Cc1ccc(NC(=O)CCSCCC(=O)Nc2ccc(C)c(C)c2)cc1C,7.02
12,CCc1ccc(CCC(=O)Nc2ccc(C(C)=O)cc2)o1,7.37
13,O=C(CCC1COc2ccccc2O1)Nc1cccnc1 (configuration not stated),-8.19
14,O=[N+]([O-])c1ccc(C2CCCC/C2=N/OCc2ccccc2F)c([N+](=O)[O-])c1 (configuration not stated),0.93
15,CC1CC(=O)c2cnc(Nc3cccc(C(F)(F)F)c3)nc2C1 (configuration not stated),2.97
16,O=C(Cn1nc(-c2ccccc2)c2ccccc2c1=O)NCC1CCCO1 (configuration not stated),8.76
17,Cc1ccc(-n2c(C)cc3c2CCCC3=O)cc1,-0.32
18,COC(=O)c1ccc(C(C(=O)NC2CCCCC2)N(C(=O)Cc2cccs2)C2CC2)cc1 (configuration not stated),-2.62
19,COc1ccc(CCNC(=O)C2CCN(c3ccc(N4CCOCC4)nn3)CC2)c(OC)c1,6.05
20,c1cnc2nc(-c3ccc4c(c3)OCO4)cn2c1,-8.76
21,COc1ccc(-c2nc3ncccn3c2Br)cc1,-1.31

row,Compound,inhibition [%]
1,CC(NC(=O)COC(=O)Cc1ccsc1)c1ccccc1 (configuration not stated),-0.56
2,O=C(NCc1ccccc1)N(Cc1cc2cc3c(cc2[nH]c1=O)OCCO3)CC1CCCO1 (configuration not stated),-1.33
3,CC1CCN(Cc2c(C#N)c3ccccc3n2C)CC1,-4.52
4,Cc1nc(Nc2c(Cl)cccc2Cl)sc1C(=O)Nc1ccccc1,10.3
5,Cc1nc(Nc2ccccc2)sc1C(=O)Nc1ccccc1,21.1
6,O=C(OCC(=O)c1ccc[nH]1)c1ccc(S(=O)(=O)N2CCCCC2)cc1,-10.2
7,S=c1[nH]nc(COc2ccccc2)n1/N=C/C=C/c1ccccc1,12.1
8,CCN(CC)C(=O)N1CCN(S(=O)(=O)c2ccc(C)cc2)CC1,-9.01
9,O=C(COc1ccccc1)Nn1c(-c2ccccc2)nc2ccccc2c1=O,-3.31
10,O=C(N/N=C/c1ccncc1)c1ccc(NS(=O)(=O)c2cccs2)cc1,-0.88
11,c1ccc(N2CCN(c3cnc4ccccc4n3)CC2)cc1,5.67
12,COc1ccc(N2CCN(c3cnc4ccccc4n3)CC2)cc1,-9.34
13,CC(C)C(NS(=O)(=O)c1cccc2nsnc12)C(=O)NCCC1=CCCCC1 (configuration not stated),-3.27
14,Cc1cc(O)c(C(C[N+](=O)[O-])c2ccc(Cl)cc2)c(=O)o1 (configuration not stated),6.11
15,Cc1ccc(C(C[N+](=O)[O-])c2c(-c3ccccc3O)[nH][nH]c2=O)cc1 (configuration not stated),4.79
16,O=c1[nH][nH]c(-c2ccccc2O)c1C(C[N+](=O)[O-])c1ccccc1 (configuration not stated),6.94
17,Cc1cc(O)c(C(C[N+](=O)[O-])c2ccc(Cl)cc2Cl)c(=O)o1 (configuration not stated),2.19
18,Cc1[nH]n(-c2ccccc2)c(=O)c1C(C[N+](=O)[O-])c1ccccc1Cl (configuration not stated),3.54
19,Cc1[nH]c2ccccc2c1C(C[N+](=O)[O-])c1cccc(O)c1 (configuration not stated),6.89
20,O=C(Nc1ccccc1)c1ccc(NCc2cccnc2)c(S(=O)(=O)N2CCOCC2)c1,1.54
